Hits are enriched below; roughly 3.4% of the tested compounds scored in any of these assays.
TEAD-YAP block: TEAD-YAP interaction inhibition; HEK-TIYL cells, TEAD-Gal4/YAP UAS-luciferase luminescence; inhibition, % at 9.12 µM; 1.4% of 640,000 active; AID 1259422; in the data active means inhibition above about 32%;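 further: 0% = median of test compound wells and 100% = reference inhibitor wells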
FBW7 act: activators of human E3 ligase FBW7; Q969H0; AlphaScreen FBW7–phospho-cyclin E peptide binding, activator screen; normalized activity (activation), % at 26.1 µM; 0.13% of 650,000 active; in the data active means normalized activity above about 1.9%;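 further: purified mutant Fbw7 with reduced substrate affinity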
Target sequence (Q969H0 whole entry, looked up): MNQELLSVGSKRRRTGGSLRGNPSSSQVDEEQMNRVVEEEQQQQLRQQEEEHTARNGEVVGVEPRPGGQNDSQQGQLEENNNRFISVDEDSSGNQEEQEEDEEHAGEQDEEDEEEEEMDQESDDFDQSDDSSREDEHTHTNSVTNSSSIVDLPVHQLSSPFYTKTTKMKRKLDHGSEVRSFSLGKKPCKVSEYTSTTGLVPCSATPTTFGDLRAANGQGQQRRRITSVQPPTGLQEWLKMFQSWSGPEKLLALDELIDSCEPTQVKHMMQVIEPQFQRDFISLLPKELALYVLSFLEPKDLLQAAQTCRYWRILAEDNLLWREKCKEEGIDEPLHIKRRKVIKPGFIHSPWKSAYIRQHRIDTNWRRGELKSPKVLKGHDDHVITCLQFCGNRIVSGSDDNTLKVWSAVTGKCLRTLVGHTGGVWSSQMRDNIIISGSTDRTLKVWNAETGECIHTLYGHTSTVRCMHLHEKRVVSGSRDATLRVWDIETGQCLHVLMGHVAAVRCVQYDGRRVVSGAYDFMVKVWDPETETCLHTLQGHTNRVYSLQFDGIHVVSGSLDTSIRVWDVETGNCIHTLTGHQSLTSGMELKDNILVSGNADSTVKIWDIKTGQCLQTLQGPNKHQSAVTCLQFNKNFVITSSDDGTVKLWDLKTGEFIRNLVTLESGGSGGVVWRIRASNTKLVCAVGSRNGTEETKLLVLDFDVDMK
MITF inh: inhibitors of human MITF; O75030; AlphaScreen MITF homodimerization, bead proximity signal; inhibition, % at 2.6 µM; 0.91% of 650,000 active; AID 1259374; in the data active means inhibition above about 50%;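 further: 0% = vehicle wells with protein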
GPR151 activ: activates the human receptor GPR151; Q8TDV0; PathHunter beta-arrestin GPR151 cells, luminescence; activation, % at 11.2 µM; 1% of 650,000 active; in the data active means activation above about 4.9%;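 further: 0% = median of compound wells and 100% = cells with positive control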
GPR151 confirm: human GPR151 activation, confirmation screen; activation, % at 11.2 µM; GPR151 PathHunter beta-arrestin cells, luminescence, 90 min; % of EA-reagent control over plate median; shares compounds with GPR151 activ; 6,700 tested, under 10 active;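 active means mean percent activation across replicates above the confirmation screen cutoff of 4.91%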
GPR119 counter: counter-screen for GPR151 activators: effect on human GPR119 | shares compounds with GPR151 activ | GPR119 PathHunter beta-arrestin cells, luminescence, 90 min; 0 = compound-well median, 100 = enzyme-acceptor control | activation, % at 11.2 µM | 0.3% of 6,700 active | AID 1508611;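 active means mean percent activation in the counterscreen above 29.09%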;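 further: counterscreen on off-target GPR119 to flag nonselective hits from the GPR151 activator screen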
* = called active by the depositor; . = no result given; ! = repeats disagree.

SMILES	TEAD-YAP block	FBW7 act	MITF inh	GPR151 activ	GPR151 confirm	GPR119 counter
O=C(NCc1ccco1)/C(=C/c1ccccc1)NC(=O)c1cccc(Br)c1	8	0	-5	5.2*	-1	-10
Cc1ccc(CC(=O)N(CCCn2ccnc2)c2nc3ccccc3s2)c(C)c1	6	0	-3	6.9*	-2	-14
Cc1ccccc1C(=O)On1c(-c2ccc(Cl)c([N+](=O)[O-])c2)nc2ccccc2c1=O	12	0	4	5.8*	0	9
CCN1CCCC1CNC(=O)CCCCCn1c(=S)[nH]c2ccccc2c1=O (centres undefined)	10	0	13	-1	.	.
COc1cc(S(=O)(=O)N2CCCCC2)ccc1NC(=O)c1ccccc1[N+](=O)[O-]	-1	0	4	0	.	.
COc1ccc(/C=C2/C(=N)N3C(=NC2=O)SN=C3S(=O)(=O)CC(C)C)cc1OC	-2	0	15	0	.	.
Cc1cc(C)n(C(=O)CSc2ccc(Cl)cc2)n1	8	1	15	7.8*	-1	-15
CCc1ccc(CN2CCC(C(=O)NCc3ccco3)CC2)cc1	9	1	48	-1	.	.
CC(CN1c2ccccc2Sc2ccccc21)N(C)C (centres undefined)	-7	0	-7	7.4*!	-1	-5
CC(=O)NC(=S)Nc1ccc(S(N)(=O)=O)cc1	-7	0	0	5.5*	0	2
CCOC(=O)C1=C(C)N=c2s/c(=C\c3ccccc3OC)c(=O)n2C1c1ccc(OC)c(OC)c1 (centres undefined)	-4	0	-9	2	.	.
N#CC1=C(N)Oc2n[nH]c(-c3ccccc3)c2C1c1ccccc1C(F)(F)F (centres undefined)	9	0	13	-1	.	.
CCOC(=O)c1ccccc1NC(=O)c1cnc(N2CCN(c3ccccn3)CC2)c2ccccc12	9	0	-6	0	.	.
CC(C)(c1ccccc1)c1ccc(OC(=O)Nc2ccc(Cl)c(Cl)c2)cc1	-4	0	-2	5.4*	1	2
COc1ccc(NC2=C(C(C)=O)C(c3ccc(OC)cc3)C(C(C)=O)C(C)(O)C2)cc1 (centres undefined)	4	0	9	0	.	.
CC(/C=N\Nc1nc(N2CCCC2)nc(N2CCCC2)n1)=C\c1ccccc1	2	0	10	1	.	.
COc1cc(Br)cc2cc(C(=O)Nc3ccc(O)cc3)c(=O)oc12	-1	0	-17	7.6*	0	8
CCOc1cc(C(=O)NCc2cccnc2)cc(Br)c1OC	-2	0	4	3	.	.
CCOc1ccccc1-n1c(=S)sc2c(=O)n(-c3ccc(F)cc3)c(SCC(=O)NCc3ccco3)nc21	-2	0	-1	5.4*	1	12
COc1cc(OC)c(OC)cc1/C=N/Nc1ccccn1	15	0	5	-1	.	.
O=C(O)CNc1c2ccccc2nc2ccccc12	-5	0	16	1	.	.
CCC(C)OC(=O)C1=C(C)NC2=C(C(=O)CC(c3ccc(OC)cc3)C2)C1c1cc(OC)c(OC)cc1Br (centres undefined)	11	-1	-2	7.5*	2	6
O=C(Cn1cnc2sc3c(c2c1=O)CCCC3)NCCCC(=O)Nc1ccc(Oc2ccccc2)cc1	11	0	14	-1	.	.
C#CCN1C(=O)S/C(=C/c2ccc(C(=O)OC)cc2)C1=O	2	0	-6	5.9*	0	-5
c1csc(-c2nc3cnccn3c2NCc2ccc3c(c2)OCO3)c1	-18	0	-3	-1	.	.
SMILES	TEAD-YAP block	FBW7 act	MITF inh	GPR151 activ	GPR151 confirm	GPR119 counter
COc1ccccc1C(=O)NC(=S)Nc1ccc(Br)c(C)n1	-3	0	10	5.2*	0	4
CCOC(=O)c1c(NC(=O)Nc2ccc(Cl)cc2)sc2c1CC(C)(C)OC2	-10	0	-9	5.2*	2	8
COc1ccc(NC(=O)CN2C(=O)COc3ccc(C)cc32)cc1OC	6	0	6	6.0*	1	10
Cc1cccc(C(=O)OCC(=O)N(C(C)C)C(C)C)c1O	4	0	-5	0	.	.
COc1cc(NC(=O)c2cccc(-c3cccs3)c2)cc(OC)c1OC	-5	0	23	4	.	.
CNc1oc(-c2cccs2)nc1S(=O)(=O)c1ccccc1	1	0	-4	5.1*	0	11
C/C(=N\NC(=O)c1ccc(F)cc1)c1ccccc1	-51	0	-2	5.4*	0	7
Cc1ccc(C2CC(=O)Nc3ccc4ccccc4c32)cc1 (centres undefined)	2	0	17	-1	.	.
O=C(CCN1C(=O)c2ccc([N+](=O)[O-])cc2C1=O)Nc1cc(Cl)ccc1O	2	0	4	0	.	.
Cn1c(=O)oc2cc(S(=O)(=O)N3CCn4c3nc3ccccc34)ccc21	-11	0	3	1	.	.
O=C(CN(c1ccccc1Cl)S(=O)(=O)c1ccccc1)NC1CC1	-4	0	-2	5.9*	0	-5
Cc1ccc(NC(=O)c2cccc(S(=O)(=O)Nc3cccc(C(=O)O)c3)c2)cc1	8	0	-11	6.4*	-1	-1
CN1C(=O)C(=Cc2ccccc2OCC(=O)Nc2ccccc2)C(=O)N(C)C1=S	-13	1	6	-2	.	.
O=C(c1nn2c(C(F)(F)F)cc(-c3cccs3)nc2c1Cl)N1CCCCC1	-1	0	5	6.4*	1	13
Cc1cnc(-c2ccc(C(N)=O)cc2)nc1NCCN1CCOCC1	6	0	-1	5.5*	-1	4
CCNc1nc(OC)nc(Oc2ccc(=O)n(-c3ccccc3)n2)n1	3	0	0	0	.	.
COc1ccc2c(c1)sc(=NC(=O)CS(=O)(=O)c1ccc(F)cc1)n2C	6	-1	4	5.8*	1	8
O=C(N/N=C/c1c(O)ccc2ccccc12)C(=O)N1CCCC1	16	0	-96	1	.	.
NS(=O)(=O)c1ccc(CCNC(=O)CN2C(=O)C3C4C=CC(C4)C3C2=O)cc1 (centres undefined)	6	0	14	8.1*	0	-11
CC1CCCC(NC(=O)C2N(Cc3ccc(F)cc3)C(=O)C3C(C(=O)Nc4ccc(Cl)cc4)C4C=CC32O4)C1C (centres undefined)	1	0	-9	5.3*	0	0
COc1ccc(CC(=O)NNC(=O)CSc2nc(C)c(C)c(=O)[nH]2)cc1	5	0	8	6.3*	0	-6
CC1(C)C(c2ccccc2)=[N+]([O-])C2(CCCCC/C2=N\NC(N)=S)N1O (centres undefined)	14	1	21	-1	.	.
O=Cc1cc(C(=O)O)cc2c1OCOC2	-4	0	-7	11*	-1	-6
CCCC(c1nnnn1CCOC)N1CCN(Cc2ccc3c(c2)OCO3)CC1 (centres undefined)	5	0	7	0	.	.

Compound activity deposited in PubChem BioAssay by The Scripps Research Institute Molecular Screening Center.
